The text below walks through data of PubChem BioAssay (EPA / NIEHS).

Several values for one entry are separate records, joined by “and”; a condition that tells them apart may be missing. Identical values can stand only once. Activity calls are given as the source filed them. Rule for the calls: active = hit-call score of the fitted dose curve at least 0.9, where 1 is the maximum; inactive = score below 0.9.

Test [1] deals with Transcription factor E2F1 (Homo sapiens) (UniProt Q01094). Nature of the test: ATG_E2F_CIS: Attagene CIS-FACTORIAL HepG2 Assay for human E2F Transcription Factor 1 (AID 2282935). The following applies: HepG2 Attagene cis-reporter, E2F reporter RNA transcripts; actives raise or lower the signal. In short, it runs like this:
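Liver-derived HepG2 cells expressing transfected promoter-driven reporter units received test chemical for 24 hours. Signal gains or losses were fitted bidirectionally against DMSO.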

A short description of test [2]: ATG_E_Box_CIS: Attagene CIS-FACTORIAL HepG2 Assay for human Enhancer Box (E-box) (AID 2282936). As to conditions: HepG2 E-box cis-reporter transcription, actives raise or lower the signal. In a few lines: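 In this cell-based setup, HepG2 cells bearing transfected promoter-driven reporter units were exposed to chemicals for 24 h; reporter transcripts were amplified, 6-FAM-labelled, cut with HpaI and sized by capillary electrophoresis.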

Test [3] is described as follows: ATG_M_61_CIS: Attagene CIS-FACTORIAL HepG2 Assay for M61 Transcription Factor (Internal Marker) (AID 2282937). As to conditions: HepG2 Attagene CIS-FACTORIAL M61 internal marker reporter; actives raise or lower the signal. In a few lines:
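Readout: fluorescent reporter mRNA fragments resolved by capillary electrophoresis after RT-PCR. Transiently transfected human HepG2 cells carried MRTU constructs reporting endogenous TF activity; 24 h chemical exposure; gain or loss of signal fitted relative to DMSO.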

Test [4] in a line: ATG_EGR_CIS: Attagene CIS-FACTORIAL HepG2 Assay for human Early Growth Response 1 (EGR1) (AID 2282938). The following applies: HepG2 Attagene CIS-FACTORIAL EGR reporter mRNA; actives raise or lower the signal. In short, it runs like this: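 Read-out: fluorescent reporter-mRNA fragments resolved by capillary electrophoresis after RT-PCR, 24 h post-dose in transiently transfected HepG2. Endogenous transcription-factor activity reported via cis-element-regulated reporter units; gain or loss fitted relative to DMSO.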

A short description of test [5]: ATG_M_19_CIS: Attagene CIS-FACTORIAL HepG2 Assay for M19 Transcription Factor (Internal Marker) (AID 2282939). As to conditions: HepG2 Attagene CIS-FACTORIAL M19 internal marker reporter; actives raise or lower the signal. In short, it runs like this:
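HepG2 cells transiently transfected with cis-regulated multiple reporter transcription units were dosed for 24 h; reporter mRNA was quantified by RT-PCR, 6-FAM primer-extension labelling, HpaI digestion and capillary electrophoresis, with bidirectional fitting against DMSO baseline.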

A short description of test [6]: ATG_ERE_CIS: Attagene CIS-FACTORIAL HepG2 Assay for Estrogen Response Element (ERE) (AID 2282940). As to conditions: HepG2 ERE cis-reporter, Attagene RNA transcript; actives raise or lower the signal. In a few lines:
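HepG2 cells transiently transfected with cis-promoter-driven multiplexed reporter transcription units report endogenous TF activity. After 24 h compound exposure, reporter mRNA is quantified by RT-PCR with capillary electrophoresis fluorescence; bidirectional fitting versus DMSO baseline.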

Test [7] can be described thus: ATG_Ets_CIS: Attagene CIS-FACTORIAL HepG2 Assay for human Erythroblast Transformation Specific (ETS) (AID 2282941). The following applies: HepG2 ETS cis-reporter transcription, actives raise or lower the signal. In short, it runs like this: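 RT-PCR/capillary electrophoresis fluorescence read-out of reporter mRNA; HepG2 transient multi-reporter transfection; 24 h compound exposure; gain or loss of signal fitted bidirectionally relative to DMSO.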

For test [8], the target named is Hepatocyte nuclear factor 3-beta (Homo sapiens) (UniProt Q9Y261). Put plainly: ATG_FoxA2_CIS: Attagene CIS-FACTORIAL HepG2 Assay for human Forkhead box A2 (FOXA2) (AID 2282942). As to conditions: HepG2 cis-reporter transcription factor activity, 24 h; actives raise or lower the signal. In a few lines: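 Readout: fluorescent reporter transcripts resolved by capillary electrophoresis after RT-PCR. Transiently transfected HepG2, 24 h compound exposure, endogenous TF activity at cis promoter elements. Gain or loss of signal fitted relative to DMSO.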
Hepatocyte nuclear factor 3-beta (Homo sapiens), sequence (Q9Y261 whole entry, looked up): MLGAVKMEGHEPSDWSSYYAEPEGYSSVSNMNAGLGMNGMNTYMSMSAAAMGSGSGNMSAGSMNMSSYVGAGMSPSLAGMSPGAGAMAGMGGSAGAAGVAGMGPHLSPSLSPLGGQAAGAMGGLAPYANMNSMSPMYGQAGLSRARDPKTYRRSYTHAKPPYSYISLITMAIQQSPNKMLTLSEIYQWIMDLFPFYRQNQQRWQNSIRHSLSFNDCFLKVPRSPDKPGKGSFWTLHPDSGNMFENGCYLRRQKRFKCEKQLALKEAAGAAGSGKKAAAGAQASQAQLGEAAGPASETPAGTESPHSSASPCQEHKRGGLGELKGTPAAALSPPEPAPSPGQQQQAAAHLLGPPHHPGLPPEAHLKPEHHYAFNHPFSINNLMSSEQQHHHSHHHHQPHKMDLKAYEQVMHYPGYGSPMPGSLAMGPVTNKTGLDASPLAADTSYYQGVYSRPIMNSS

Test [9] can be described thus: ATG_FoxO_CIS: Attagene CIS-FACTORIAL HepG2 Assay for human Forkhead box O (FoxO) (AID 2282943). The following applies: HepG2 Attagene cis-reporter, FoxO element, mRNA; actives raise or lower the signal. In a few lines: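 Read-out: fluorescence of 6-FAM-labelled reporter cDNA fragments resolved by capillary electrophoresis. Transiently transfected HepG2 cells were dosed for 24 h; activity fitted in both directions relative to DMSO controls.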

Test [10] is described as follows: ATG_GATA_CIS: Attagene CIS-FACTORIAL HepG2 Assay for human GATA Binding Protein (AID 2282944). The following applies: HepG2 GATA cis-element reporter, Attagene multiplex mRNA; actives raise or lower the signal. In short, it runs like this:
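HepG2 cells transiently transfected with multiplexed cis-element reporter units reflecting endogenous transcription factor activity; reporter mRNA measured after 24 h dosing by RT-PCR, 6-FAM labeling, HpaI digestion and capillary electrophoresis. Bidirectional fitting versus DMSO baseline.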

Transcription factor E2F1 (Homo sapiens), sequence (Q01094 whole entry, looked up): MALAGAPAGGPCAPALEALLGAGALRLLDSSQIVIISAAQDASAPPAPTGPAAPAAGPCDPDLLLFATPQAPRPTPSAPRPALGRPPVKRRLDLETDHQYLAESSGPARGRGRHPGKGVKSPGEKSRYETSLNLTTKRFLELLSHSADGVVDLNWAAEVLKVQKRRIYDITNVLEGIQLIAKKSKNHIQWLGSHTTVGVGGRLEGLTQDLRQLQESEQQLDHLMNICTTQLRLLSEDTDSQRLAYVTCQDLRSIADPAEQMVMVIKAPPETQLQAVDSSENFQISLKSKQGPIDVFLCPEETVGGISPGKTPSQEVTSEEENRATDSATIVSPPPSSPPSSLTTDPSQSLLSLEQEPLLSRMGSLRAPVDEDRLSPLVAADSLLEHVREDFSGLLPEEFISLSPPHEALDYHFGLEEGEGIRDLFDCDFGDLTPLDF

As for `ClC(Cl)c1ccccc1`, the molecule was called inactive in [1], in [2], in test [3], in test [4], in test [5] and in test [6]. For the same molecule, the outcome in [7], in test [8], in test [9] and in test [10] was inactive.

`Nc1ccc2ccccc2c1`: the outcome in test [1], in [2], in [3], in [4], in [5] and in test [6] was inactive. For the same molecule, the molecule was classed as inactive in test [7], in [8], in test [9] and in test [10].

What is called AC50 is the concentration giving half of the maximal activity seen. Consider `CO/N=C(/C(=O)OC)c1ccccc1COc1ccccc1C`, for which the result in [1], in test [3], in test [5], in test [7], in [8] and in test [9] was inactive. Besides, the outcome in test [10] was inactive. The AC50 in test [2] is 100 µM (active); in test [4], 43 µM (active); in test [6], 42.9 µM (active).

Consider `Nc1ccc(Cl)cc1`, for which the molecule was classed as inactive in test [1], in test [2], in test [3], in test [4], in [5] and in [6]. Moreover, the molecule was classed as inactive in test [7], in [8], in [9] and in test [10].

Turning to `Cc1ccc2c(c1N)C(=O)c1ccccc1C2=O`, the result in test [1], in test [2], in test [3], in test [4], in [5] and in test [7] was inactive. The molecule was classed as inactive in test [8], in [9] and in test [10]. Also, the concentration at half-maximal activity (AC50) in [6] was 5.24 µM (active).

Consider `Cc1ccc(O)cc1C`, for which the molecule was called inactive in test [1], in test [2], in [3], in [4], in [5] and in test [7]. Also, the result in test [8], in [9] and in test [10] was inactive. In test [6], the AC50 is 160 µM (active).

`CCOP(=S)(S)OCC`: the result in [1], in [2], in [3], in test [4], in [5] and in test [6] was inactive. Also, the molecule was classed as inactive in test [7], in [8], in test [9] and in test [10].

As for `CCOc1ccc(C(C)(C)COCc2cccc(Oc3ccccc3)c2)cc1`, the result in test [1], in [2], in test [3], in [4], in test [5] and in test [6] was inactive. Also, the molecule was called inactive in [7], in test [8], in test [9] and in test [10].

For the molecule `CC(C)(C)c1ccccc1OP(=O)(Oc1ccccc1)Oc1ccccc1`, the molecule was classed as inactive in test [1], in test [2], in test [3], in test [4], in test [5] and in [7]. For the same molecule, the outcome in test [8], in [9] and in [10] was inactive. For the same molecule, the AC50 in [6] is 12.4 µM (active).

With `CC(=O)CCc1ccc2c(c1)OCO2`, the outcome in test [1], in test [2], in test [3], in test [4], in test [5] and in test [6] was inactive. Also, the molecule was classed as inactive in test [7], in test [8], in [9] and in test [10].

For the molecule `CC(Cl)CN(C)C` (centres undefined), the outcome in test [1], in test [2], in [3], in test [4], in test [5] and in test [6] was inactive. Also, the outcome in [7], in test [8], in test [9] and in test [10] was inactive.

On to `CCOP(=S)(OCC)SCSCC`, for which the result in [1], in test [2], in test [3], in test [4], in test [5] and in test [7] was inactive. Further, the molecule was called inactive in test [8], in [9] and in [10]. The AC50 in [6] was 14.9 µM (active).

Consider `ClC(Cl)(Cl)c1ccccc1`, for which the call in [1], in test [2], in test [3], in [4], in test [5] and in test [7] was inactive. The result in [8], in test [9] and in test [10] was inactive. In [6], the half-maximal activity concentration (AC50) was 45.1 µM (active).

On to `N#Cc1c(-c2ccc(Cl)cc2)[nH]c(C(F)(F)F)c1Br`, for which the outcome in [1], in [2], in test [3], in [4], in test [5] and in [6] was inactive. Also, the result in test [8], in test [9] and in test [10] was inactive. Also, in [7], the half-maximal activity concentration (AC50) was 19.8 µM (active).

`ClC(Cl)=C(c1ccc(Cl)cc1)c1ccccc1Cl`: the call in test [1], in test [3], in test [4], in test [5], in test [8] and in [10] was inactive. In addition, the AC50 in test [2] was 63.6 µM (active); in [6], 4.18 µM (active); in [7], 174 µM (active); in test [9], 160 µM (active).

As for `O=C(O)C(F)(F)C(F)(F)C(=O)O`, the outcome in test [1], in [2], in test [3], in test [4], in [5] and in [6] was inactive. Also, the molecule was classed as inactive in [7], in test [8], in test [9] and in test [10].

Consider `CCOP(=O)(O)C(N)=O`, for which the molecule was called inactive in test [1], in test [2], in test [3], in [4], in test [5] and in [6]. Moreover, the result in test [7], in test [8], in test [9] and in test [10] was inactive.

Regarding `CCNc1nc(Cl)nc(NC(C)(C)C)n1`, the molecule was called inactive in test [1], in test [2], in [3], in test [4], in test [5] and in test [7]. Moreover, the molecule was classed as inactive in [8], in test [9] and in test [10]. In test [6], the half-maximal activity concentration (AC50) is 8.92 µM (active).

As to `CCCCC(CC)COP(=O)(Oc1ccccc1)Oc1ccccc1` (centres undefined), the molecule was classed as inactive in [1], in test [2], in test [3], in test [5], in test [7] and in [8]. Further, the call in test [9] and in test [10] was inactive. Moreover, the AC50 in test [4] is 57.6 µM (active); in [6] it was 6.77 µM (active).

For `NC(=O)C(F)(F)C(F)(F)F`, the outcome in test [1], in test [2], in test [3], in test [4], in test [5] and in test [6] was inactive. For the same molecule, the outcome in test [7], in test [8], in [9] and in [10] was inactive.

As for `COC(=O)C(F)(F)C(F)(F)OC(F)(C(F)(F)F)C(F)(F)OC(F)=C(F)F` (centres undefined), the outcome in [1], in [2], in [3], in [4], in test [5] and in [7] was inactive. Besides, the call in test [8], in test [9] and in test [10] was inactive. Moreover, the half-maximal activity concentration (AC50) in test [6] is 303 nM (active) and 563 nM (active) and 514 nM (active).

In the case of `Cc1ccc([N+](=O)[O-])cc1C`, the call in [1], in test [2], in [3], in test [4], in test [5] and in test [6] was inactive. For the same molecule, the molecule was called inactive in test [7], in [8], in [9] and in [10].

As for `CCCCN(CCCC)N=O`, the molecule was called inactive in test [1], in [2], in test [4], in test [5], in test [6] and in test [7]. Besides, the molecule was classed as inactive in [8], in [9] and in test [10].
